Laboratory results: PubChem BioAssay (Tox21)
Results filed as inconclusive are left out. Where a call stands in place of a potency, no number is given. The source made the active and inactive calls. Unless noted, the call rests on the fitted dose curve.

Test system: thyroid hormone receptor (rat, GH3 cells)
Experiment: qHTS assay to identify small molecule agonists of the thyroid receptor (TR) signaling pathway (AID 743066)
Conditions: GH3.TRE-Luc cells, TR agonist luciferase, 24 h; series mostly up to 83.9 µM

SMILES	outcome
CC1(C)C(=O)N(Cl)C(=O)N1Br	inactive
CCC/C=C/CO	inactive
CCOC(=O)c1ccccc1O	inactive
Cc1ccc([N+](=O)[O-])cc1Cl	inactive
OCCN1CCN(CCO)CC1	inactive
COc1ccccc1OCC(O)COC(N)=O (stereo not given)	inactive
C=O	inactive
CC/C=C\CCOC(=O)CCCCC	inactive
CCOc1ccc(NC(N)=O)cc1	inactive
Clc1cccc(-c2cc(Cl)cc(Cl)c2)c1	inactive
CC1=CC(=O)CC(C)(C)C1=O	inactive
CN(CC1(C)CCCO1)S(=O)(=O)c1ccc(Cl)c(S(N)(=O)=O)c1 (stereo not given)	inactive
C=CCCCCCCCCO	inactive
CC1=NN(c2cc(Cl)c(S(=O)(=O)O)cc2Cl)C(=O)C1N=Nc1ccc(S(=O)(=O)O)cc1 (stereo not given)	inactive
CS(=O)(=O)c1ccc([C@@H](O)[C@@H](CF)NC(=O)C(Cl)Cl)cc1	inactive
COc1ccc2nc(NC(=O)Nc3ccccc3)sc2c1	inactive

SMILES	outcome
O=c1oc2c(O)c(O)cc3c(=O)oc4c(O)c(O)cc1c4c23	inactive
CCC(=O)Nc1ccc(O)cc1	inactive
Cc1nnc(SCC2=C(C(=O)O)N3C(=O)[C@@H](NC(=O)Cn4cnnn4)[C@H]3SC2)s1	inactive
Cc1ccc([N+](=O)[O-])c(N)c1	inactive
C=CC1CO1 (stereo not given)	inactive
Cc1ccc(C(C)C)cc1O	inactive
O=C1CCCCCCCCCCC(=O)OCCO1	inactive
COc1cc(Cl)ccc1Cl	inactive
CCNCCO	inactive
CCc1nnc(NS(=O)(=O)c2ccc(N)cc2)s1	inactive
FC(F)(F)c1ccccc1	inactive
CC(C)OC(C)C	inactive
ClC(Cl)Cl	inactive
CCCN(CCC)C(=O)C(CCC(=O)O)NC(=O)c1ccccc1 (stereo not given)	inactive
CC1(C)O[C@@H]2C[C@H]3[C@@H]4CCC5=CC(=O)CC[C@]5(C)[C@@]4(F)[C@@H](O)C[C@]3(C)[C@]2(C(=O)CCl)O1	inactive

Molecular target: Estrogen receptor (Homo sapiens) (UniProt P03372)
Experiment: qHTS assay to identify small molecule antagonists of the estrogen receptor alpha (ER-alpha) signaling pathway (AID 743069; active means well fitted curve in the direction sought with a large enough effect in the signal ratio in the repeat runs, not every such curve was filed as active; the % refers to the signal ratio)
Conditions: HEK293 ER-alpha-UAS-bla, beta-lactamase ratio, antagonist mode; series mostly up to 69.4 µM
In short: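 Estradiol-stimulated ER-alpha-UAS-bla HEK293 cells, 18 hr compound exposure at 37C. LiveBLAzer B/G substrate, 2 hr RT, fluorescence read.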

Sequence of Estrogen receptor (Homo sapiens) (P03372 whole entry, looked up): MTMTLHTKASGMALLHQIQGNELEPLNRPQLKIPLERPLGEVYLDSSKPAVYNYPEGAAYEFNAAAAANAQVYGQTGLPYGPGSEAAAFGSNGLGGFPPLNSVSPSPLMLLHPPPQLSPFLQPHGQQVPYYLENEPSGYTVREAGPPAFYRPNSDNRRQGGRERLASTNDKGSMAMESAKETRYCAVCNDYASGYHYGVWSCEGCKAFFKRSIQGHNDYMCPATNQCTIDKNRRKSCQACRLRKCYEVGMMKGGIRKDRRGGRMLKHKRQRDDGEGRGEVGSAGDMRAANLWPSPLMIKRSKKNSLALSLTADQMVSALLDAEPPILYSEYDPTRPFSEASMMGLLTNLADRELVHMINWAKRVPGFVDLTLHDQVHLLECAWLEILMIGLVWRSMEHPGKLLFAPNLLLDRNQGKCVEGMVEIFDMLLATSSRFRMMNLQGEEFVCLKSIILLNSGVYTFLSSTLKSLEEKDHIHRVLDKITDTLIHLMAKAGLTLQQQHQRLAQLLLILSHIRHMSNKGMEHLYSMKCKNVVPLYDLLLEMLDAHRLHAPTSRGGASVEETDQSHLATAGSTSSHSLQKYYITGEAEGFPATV

SMILES	Potency
C[C@@H]1CN(c2c(F)c(N)c3c(=O)c(C(=O)O)cn(C4CC4)c3c2F)C[C@H](C)N1	inactive
CCCCCCC	inactive
COc1ccccc1OCC(O)COC(N)=O (stereo not given)	inactive
CC/C=C\CCOC(=O)CCCCC	inactive
CCOc1ccc(NC(N)=O)cc1	inactive
Clc1cccc(-c2cc(Cl)cc(Cl)c2)c1	inactive
CC1=CC(=O)CC(C)(C)C1=O	inactive
C=CCCCCCCCCO	inactive
O=C(O)C(=O)Cc1c[nH]c2ccccc12	inactive
CS(=O)(=O)c1ccc([C@@H](O)[C@@H](CF)NC(=O)C(Cl)Cl)cc1	inactive
O=c1oc2c(O)c(O)cc3c(=O)oc4c(O)c(O)cc1c4c23	inactive
CCC(=O)Nc1ccc(O)cc1	inactive
Cc1nnc(SCC2=C(C(=O)O)N3C(=O)[C@@H](NC(=O)Cn4cnnn4)[C@H]3SC2)s1	inactive
CCCOCCC	inactive
O=C1CCCCCCCCCCC(=O)OCCO1	inactive
FC(F)(F)c1ccccc1	inactive
CC(C)OC(C)C	inactive
CC1(C)O[C@@H]2C[C@H]3[C@@H]4CCC5=CC(=O)CC[C@]5(C)[C@@]4(F)[C@@H](O)C[C@]3(C)[C@]2(C(=O)CCl)O1	inactive
O=C(O[C@@H](C(=O)O)[C@@H](OC(=O)c1ccccc1)C(=O)O)c1ccccc1	inactive
